Assay results from PubChem BioAssay (NCATS).
Inconclusive results are not listed. The source made the active and inactive calls. Calls follow the shape of the dose curve; as a rule, active = well fitted curve in the direction sought with a large enough effect; inconclusive = small, poorly fitted or top-dose-only effect, or another doubt; inactive = no such curve, though single readings can be large; an effect the other way counts as inactive or inconclusive.

Legend:
[1] = Quantitative High-Throughput drug screen in 47 multiple myeloma cell lines against the NCATS MIPE library collection: FR4_PLB cell viability assay (AID 1918924; also: nearly all actives have a fitted effect of over 35% in size)
Method in brief: (§1)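 Primary qHTS used for cherry-picking: cells at 500/well, library compounds for 48 h (37C, 5% CO2), luminescent ATP assay.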

[2] = Quantitative High-Throughput drug screen in 47 multiple myeloma cell lines against the NCATS MIPE library collection: Delta47_JCRB cell viability assay (AID 1918925; also: nearly all actives have a fitted effect of over 45% in size)
Method in brief: (§2)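 Relative luminescence from CellTiter-Glo served as the viability signal, referenced to DMSO-treated (100%) and cell-free medium (0%) controls. Treatment lasted 48 hours at 37C with 500 cells per well.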

[3] = Quantitative High-Throughput drug screen in 47 multiple myeloma cell lines against the NCATS MIPE library collection: ARD_JJKsccE7 cell viability assay (AID 1918929)
Method in brief: as §2

[4] = Quantitative High-Throughput drug screen in 47 multiple myeloma cell lines against the NCATS MIPE library collection: Karpas620_DSMZ cell viability assay (AID 1918959); also: nearly all actives have a fitted effect of over 30% in size
Method in brief: as §1

[5] = Quantitative High-Throughput drug screen in 47 multiple myeloma cell lines against the NCATS MIPE library collection: KMM1_JCRB cell viability assay (AID 1918960); also: nearly all actives have a fitted effect of over 30% in size
Method in brief: (§3)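 ATP readout (CellTiter-Glo), 48 h drug incubation, 37 °C/5% CO2, 500 cells per well; normalisation to DMSO (100%) and media-only (0%) controls.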

[6] = Quantitative High-Throughput drug screen in 47 multiple myeloma cell lines against the NCATS MIPE library collection: JIM3_ECACC cell viability assay (AID 1918963; also: nearly all actives have a fitted effect of over 35% in size)
Method in brief: as §1

[7] = Quantitative High-Throughput drug screen in 47 multiple myeloma cell lines against the NCATS MIPE library collection: Karpas25_ECACC cell viability assay (AID 1918968; also: nearly all actives have a fitted effect of over 35% in size)
Method in brief: as §2

[8] = Quantitative High-Throughput drug screen in 47 multiple myeloma cell lines against the NCATS MIPE library collection: KMS27_JCRB cell viability assay (AID 1918970); also: nearly all actives have a fitted effect of over 30% in size
Method in brief: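 ATP-based viability (CellTiter-Glo luminescence) is measured in cells treated 48 h with approved and investigational drugs at 37 °C. Controls are DMSO-only wells for full viability and media-only wells for none.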

[9] = Quantitative High-Throughput drug screen in 47 multiple myeloma cell lines against the NCATS MIPE library collection: KMS12PE_JCRB cell viability assay (AID 1918972); also: nearly all actives have a fitted effect of over 30% in size
Method in brief: (§4)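 We plated 500 myeloma cells per well, pinned in MIPE 4.0 compounds, and incubated for 48 hours at 37C. ATP was then quantified with CellTiter-Glo, with DMSO and media-only wells defining 100% and 0%.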

[10] = Quantitative High-Throughput drug screen in 47 multiple myeloma cell lines against the NCATS MIPE library collection: KMS20_JCRB cell viability assay (AID 1918973); also: nearly all actives have a fitted effect of over 45% in size
Method in brief: as §2

[11] = Quantitative High-Throughput drug screen in 47 multiple myeloma cell lines against the NCATS MIPE library collection: INA6_PLB cell viability assay (AID 1918965; also: nearly all actives have a fitted effect of over 55% in size)
Method in brief: as §4

[12] = Quantitative High-Throughput drug screen in 47 multiple myeloma cell lines against the NCATS MIPE library collection: KMS12BM_JCRB cell viability assay (AID 1918971); also: nearly all actives have a fitted effect of over 35% in size
Method in brief: as §4

[13] = Quantitative High-Throughput drug screen in 47 multiple myeloma cell lines against the NCATS MIPE library collection: AMO1_DSMZ cell viability assay (AID 1918927; also: nearly all actives have a fitted effect of over 30% in size)
Method in brief: as §2

[14] = Quantitative High-Throughput drug screen in 47 multiple myeloma cell lines against the NCATS MIPE library collection: ARP1_JJKsccF8 cell viability assay (AID 1918928; also: nearly all actives have a fitted effect of over 40% in size)
Method in brief: as §3

[15] = Quantitative High-Throughput drug screen in 47 multiple myeloma cell lines against the NCATS MIPE library collection: JJN3_DSMZ cell viability assay (AID 1918966; also: nearly all actives have a fitted effect of over 50% in size)
Method in brief: as §2

[16] = Quantitative High-Throughput drug screen in 47 multiple myeloma cell lines against the NCATS MIPE library collection: KHM11_PLB cell viability assay (AID 1918962); also: nearly all actives have a fitted effect of over 35% in size
Method in brief: as §1

[17] = Quantitative High-Throughput drug screen in 47 multiple myeloma cell lines against the NCATS MIPE library collection: H1112_PLB cell viability assay (AID 1918967; also: nearly all actives have a fitted effect of over 30% in size)
Method in brief: as §2

[18] = Quantitative High-Throughput drug screen in 47 multiple myeloma cell lines against the NCATS MIPE library collection: JIM1_ECACC cell viability assay (AID 1918964)
Method in brief: as §2

Measured: Potency
Potency is read from the fitted curve at half-maximal effect.

Cc1c(NC(=O)OC[C@@H]2COCCN2)cn2ncnc(Nc3ccc4c(cnn4Cc4cccc(F)c4)c3)c12
active: [1] 1.32 µM | [2] 0.833 µM | [3] 11.8 µM | [4] 18.7 µM | [5] 14.8 µM | [6] 1.32 µM | [7] 7.43 µM | [8] 20900 nM | [9] 18700 nM | [10] 1.87 µM

Cc1cccc(C=NNc2cc(N3CCOCC3)nc(OCCc3ccccn3)n2)c1
active: [1] 4.69 µM | [2] 1.32 µM | [3] 1.05 µM | [4] 0.469 µM | [11] 14.8 µM | [12] 14.8 µM | [9] 332 nM | [10] 6.62 µM

C[C@@H]1CN(CC(=O)Nc2ccc3c(c2)Cc2cccc(-c4cc(=O)cc(N5CCOCC5)o4)c2S3)C[C@H](C)O1
active: [1] 16.6 µM | [2] 2.64 µM | [13] 5.26 µM | [14] 9.35 µM | [3] 18.7 µM | [5] 10.5 µM | [15] 13.2 µM | [7] 4.18 µM | [8] 18700 nM | [12] 20.9 µM | [9] 13200 nM

Cc1cc(C(=O)N2CCN(c3cccc(Cl)c3)CC2)n(-c2ccccc2)n1
active: [1] 0.148 µM | [2] 0.833 µM | [13] 0.0332 µM | [14] 0.59 µM | [3] 0.264 µM | [4] 0.0296 µM | [5] 0.187 µM | [16] 0.418 µM | [11] 0.418 µM | [17] 833 nM | [7] 1.32 µM | [8] 148 nM | [12] 0.264 µM | [9] 743 nM | [10] 0.209 µM

Cc1coc2c1C(=O)C(=O)c1c-2ccc2c1CCCC2(C)C
active: [1] 20.9 µM | [2] 8.33 µM | [14] 16.6 µM | [16] 7.43 µM | [6] 6.62 µM | [11] 16.6 µM | [15] 11.8 µM | [17] 8330 nM | [8] 166 nM | [12] 5.26 µM | [10] 9.35 µM
inactive: [4]

O=C(O)c1ccc2cc(-c3ccc(O)c(C45CC6CC(CC(C6)C4)C5)c3)ccc2c1
active: [1] 23.5 µM | [2] 5.9 µM | [14] 5.9 µM | [3] 5.26 µM | [4] 5.26 µM | [6] 3.72 µM | [18] 332 nM | [11] 0.264 µM | [17] 418 nM | [7] 1.48 µM | [8] 187 nM | [12] 4.69 µM | [9] 526 nM
